# Assay results taken from PubChem BioAssay AID887 (National Center for Advancing Translational Sciences (NCATS), 2007).
# “And” between values parts separate entries of the source, which are not always exact repeats. Equal entries are not always repeated. In all, about 74,000 compounds went through this assay and about 1,100 (1.5%) were called active. Roughly 5% stayed inconclusive and do not appear here. The call rests on the fitted dose curve; in most records, active means well fitted inhibition curve with a large enough effect; inconclusive means small, poorly fitted or top-dose-only effect; inactive means no such curve, though single readings can be large or run the other way. For the sample, actives were picked, then their nearest neighbours and some compounds at random.
# Biological target: Polyunsaturated fatty acid lipoxygenase ALOX15 (Homo sapiens) (UniProt P16050)
# Sequence (P16050 whole entry, looked up): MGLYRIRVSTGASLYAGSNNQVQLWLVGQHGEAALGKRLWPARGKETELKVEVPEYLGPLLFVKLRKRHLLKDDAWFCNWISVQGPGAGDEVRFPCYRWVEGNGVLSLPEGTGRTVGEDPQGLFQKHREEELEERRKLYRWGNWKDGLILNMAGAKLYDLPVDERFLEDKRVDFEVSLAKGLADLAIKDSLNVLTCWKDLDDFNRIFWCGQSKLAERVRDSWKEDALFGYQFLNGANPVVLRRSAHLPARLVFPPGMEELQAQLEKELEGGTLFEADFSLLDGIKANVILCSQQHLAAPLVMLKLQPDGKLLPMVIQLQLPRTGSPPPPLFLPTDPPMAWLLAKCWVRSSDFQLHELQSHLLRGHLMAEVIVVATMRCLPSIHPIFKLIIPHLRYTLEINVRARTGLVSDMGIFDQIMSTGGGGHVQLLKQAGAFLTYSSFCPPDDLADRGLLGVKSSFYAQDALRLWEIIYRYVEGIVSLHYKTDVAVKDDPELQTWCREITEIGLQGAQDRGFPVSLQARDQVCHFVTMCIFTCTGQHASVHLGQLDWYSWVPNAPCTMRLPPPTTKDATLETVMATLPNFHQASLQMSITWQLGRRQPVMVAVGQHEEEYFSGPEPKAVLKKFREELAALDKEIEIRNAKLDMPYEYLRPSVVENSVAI
# Experiment: qHTS Assay for Inhibitors of 15-hLO (15-human lipoxygenase); further: nearly all actives have a fitted effect of over 55% in size
# Conditions: purified 15hLO-1, xylenol orange hydroperoxide absorbance; series mostly up to 57.1 µM; activity change, negative = inhibition: at the top concentration
# Description: Assay Overview: NIH Molecular Libraries Screening Centers Network [MLSCN] NIH Chemical Genomics Center [NCGC] MLSCN Grant: MH081283-01A1 PI Name: Holman, T.R., University of California, Santa Cruz Human lipoxygenase 15hLO-1 is a member of the closely related lipoxygenase family of enzymes which catalyze the site-specific oxidation of arachidonic acid to various hormone precursor molecules and as such is a candidate for drug development in a variety of disease areas, such as cancer and inflammation. Inhibition of 15hLO-1 activity was screened by utilizing arachidonic acid as a substrate. The extent of hydroperoxide product formation was measured by a secondary chromogenic reaction in which xylenol orange (XO, Sigma-Aldrich, cat. number 39,818-7) reacts with the ferric ions produced from the reaction between the hydroperoxide and ferrous ions. The Fe(III)-XO complex is characterized with red-shifted absorbance at 560 nm. A purified preparation of human 15hLO-1 was supplied by Professor Ted Holman, University of California, Santa Cruz.
# Assay Protocol: Buffer: 25 mM Hepes pH 7.5, 0.01% Triton X-100. Reagents/Controls: Buffer in columns 3 and 4 as negative control (no enzyme). Substrate solution: 50 uM arachidonic acid (Sigma-Aldrich, St. Louis, MO) final concentration dispensed throughout the plate. Enzyme: 40 nM 15hLO-1 final concentration in columns 1, 2, 5-48. Column 1 is neutral (100% activity). Column 2 contained pin-transferred titration of NDGA (nordihidroguaiaretic acid, Sigma-Aldrich, N 5023, top concentration 10 mM in DMSO, then 1:2 dilution in duplicate). (Dilution factor: 23 nL into 4 uL.) Chromogenic detection reagent (divalent iron/xylenol orange, Fe-XO): 200 uM xylenol orange plus 300 uM ferrous ammonium sulfate prepared freshly in 50 mM sulfuric acid. Assay Steps: Three uL of enzyme were dispensed to 1536-well Greiner black clear bottom plates. Compounds and controls (23 nL) were transferred via Kalypsys PinTool. The plates were incubated for 15 min at room temperature, and then 1 uL of substrate solution was added to start the reaction. After room temperature incubation for 6 minutes, 4 uL of Fe-XO solution was added to each well followed by a short spin (1000 rpm, 15 sec) and the plates were then incubated for 30 min. The absorbance at 405 and 573 nm were measured using ViewLux (Perkin-Elmer) High-throughput CCD imager and absorbance protocol settings. The 573-to-405 absorbance ratio was used to compute reaction progress.
# On the % scale 0 is the no-effect control and ±100 the full control effect; potency means the concentration at half of the fitted maximal effect.
SMILES,"activity change, negative = inhibition",Potency
CC1CCCCN1CCCNC(=O)c1ccc(-n2c(=O)c(=O)[nH]c3ccccc32)cc1 (centres undefined),-1.94% (inactive),–
CC1CCc2c(sc3c2C2=NS(=O)(=O)CCN2C=N3)C1 (centres undefined),-0.657% (inactive),–
CC(C)N(CCNC(=O)c1ccc(-n2c(=O)c(=O)[nH]c3ccccc32)cc1)C(C)C,-1.6% (inactive),–
CC(C)NC(=O)N1CCC2(CC1)CCN(C(=O)c1cccn1C)CC2,6.39% (inactive),–
Nc1nc2nc(Cl)[nH]c2c(=O)[nH]1,1.53% (inactive),–
COc1ccc2[nH]c(=O)c(CN(Cc3nnnn3CCc3ccccc3)CC3CCCO3)cc2c1 (centres undefined),–,1.26 µM (active)
CN(CCOc1ccc(CC2SC(=O)NC2=O)cc1)c1ccccn1 (centres undefined),1.32% (inactive),–
c1ccc(CSc2nnc(-c3ccco3)c(-c3ccco3)n2)cc1,–,6.31 µM (active)
Nc1cc(=O)nc(SCc2ccccc2)n1Cc1ccco1,0.59% (inactive),–
CN(C)CCc1c[nH]c2ccc(Cn3cncn3)cc12,-7.19% (inactive),–
NC1(C(=O)OCc2ccccc2)CCCC1,-11.8% [at 11.4 µM] (inactive),–
O=C(NCCc1ccc2c(c1)OCCO2)c1cc2ccccc2o1,-13.8% (inactive),–
Cc1cc(C)cc(N(C(C)C(=O)Nc2c(C)n(C)n(-c3ccccc3)c2=O)S(C)(=O)=O)c1 (centres undefined),4.53% (inactive),–
COC(=O)C1=C(C)Nc2ncnn2C1c1ccco1 (centres undefined),-0.121% (inactive),–
C=C1C([C@@]2(C)C(OC(C)=O)CC(=O)O[C@@](C)(COC(C)=O)C2CC(=O)OC)C(OC=O)C(OC(=O)C(O)C(C)CC)[C@]2(C)C(c3ccoc3)CC(=O)C12O (some centres undefined),-4.84% (inactive),–
CC1(C)OC(C(O)(c2ccccc2)c2ccccc2)C(C(O)(c2ccccc2)c2ccccc2)O1 (centres undefined),14.5% [at 11.4 µM] (inactive),–
CC(C)OC(=O)C(C#N)c1nc2ccccc2nc1N1CCN(Cc2ccccc2)CC1 (centres undefined),8.6% (inactive),–
Cc1cc(C(=O)Nc2c(C)n(C)n(-c3ccccc3)c2=O)cs1,–,1.58 µM (active)
COc1ccccc1OCCNCC(O)COc1cccc2[nH]c3ccccc3c12 (centres undefined),-5.85% (inactive),–
C[C@@H]1/C=C\CC(=O)OC[C@H]2O[C@@H](C=C[C@@H]2O)[C@H](C)/C=C\CC(=O)OC[C@H]2O[C@H]1C=C[C@@H]2O,5.92% [at 11.4 µM] (inactive),–
Oc1ccc2c(c1)OCC1c3cc4c(cc3OC21)OCO4 (centres undefined),-10.2% (inactive),–
CCOC(=O)NCc1ccc2c(c1)OCO2,14.8% (inactive),–
COc1cc(C(=O)Nc2oc(-c3ccccc3)c(-c3ccccc3)c2C#N)cc(OC)c1OC,-4.42% (inactive),–
CO[C@@H]1COC(=O)C/C=C\[C@H](C)[C@@H](NS(=O)(=O)c2ccc(C)cc2)COC(=O)C/C=C\[C@@H]1C,7.8% [at 11.4 µM] (inactive) and 8.79% [at 11.4 µM] (inactive),–
